In PubChem BioAssay (EPA / NIEHS):
Where “and” joins values, the source holds several entries; their conditions need not be identical. Equal entries are not always repeated. Some structures have more than one record in an assay (separate samples or runs), and their calls can disagree. Calls of active or inactive are those of the source. How the source made its calls: active means hit-call score of the fitted dose curve at least 0.9, where 1 is the maximum; inactive means score below 0.9.

Columns and labels:
[1] = target: Bile acid receptor (Homo sapiens) (UniProt Q96RI1); assay: ATG_IR1_CIS: Attagene CIS-FACTORIAL HepG2 Assay for human Nuclear Receptor Subfamily 1 Group H Member 4 (NR1H4), IR1 submotif (AID 2282946); conditions: IR1 reporter transcription, actives raise or lower the signal
Bile acid receptor (Homo sapiens), sequence (Q96RI1 whole entry, looked up): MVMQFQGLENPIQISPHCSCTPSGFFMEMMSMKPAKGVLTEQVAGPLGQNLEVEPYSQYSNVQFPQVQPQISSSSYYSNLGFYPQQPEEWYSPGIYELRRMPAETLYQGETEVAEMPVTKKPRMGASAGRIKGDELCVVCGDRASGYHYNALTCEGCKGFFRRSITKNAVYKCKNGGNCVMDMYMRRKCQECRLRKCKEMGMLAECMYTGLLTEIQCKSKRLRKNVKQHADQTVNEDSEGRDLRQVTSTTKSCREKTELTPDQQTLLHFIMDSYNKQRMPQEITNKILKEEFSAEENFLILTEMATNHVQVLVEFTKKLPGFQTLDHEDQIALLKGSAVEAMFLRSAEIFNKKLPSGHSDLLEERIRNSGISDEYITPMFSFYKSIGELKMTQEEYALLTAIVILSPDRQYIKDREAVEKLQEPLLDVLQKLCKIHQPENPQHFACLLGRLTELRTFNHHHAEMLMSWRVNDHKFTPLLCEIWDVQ
Summary of the method: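 HepG2 cells transiently transfected with multiplexed cis-element reporter units read endogenous transcription factor activity. After 24 h compound exposure, reporter mRNA was quantified by RT-PCR, fluorescent labelling, HpaI digestion and capillary electrophoresis; bidirectional fitting versus DMSO baseline.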

[2] = ATG_GRE_CIS: Attagene CIS-FACTORIAL HepG2 Assay for human Glucocorticoid Response Elements (GRE) (AID 2282947); conditions: HepG2 GRE cis-reporter, Attagene multiplex mRNA; actives raise or lower the signal
Summary of the method: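 Multiplexed cis-reporter mRNA induction, HepG2, 24 h post-dose. RT-PCR, FAM-labelled, HpaI-digested amplicons by CE. Bidirectional fit vs DMSO.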

[3] = ATG_ISRE_CIS: Attagene CIS-FACTORIAL HepG2 Assay for human Interferon Regulatory Factor 1 (IRF1) binding to an Interferon-Stimulated Response Element (ISRE) (AID 2282948); conditions: HepG2 ISRE cis-reporter (Attagene), mRNA transcription readout; actives raise or lower the signal
Summary of the method: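 Uses HepG2 liver cells transfected with cis-regulated reporters and measures mRNA 24 h post-dosing through RT-PCR, primer-extension labelling and capillary electrophoresis, with DMSO as negative control.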

[4] = ATG_M_32_CIS: Attagene CIS-FACTORIAL HepG2 Assay for M32 Transcription Factor (Internal Marker) (AID 2282949); conditions: HepG2 Attagene cis-factorial M32 reporter, mRNA; actives raise or lower the signal;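 further: background control marker of the multiplexed CIS panel rather than a real target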
Summary of the method: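 Transient MRTU transfection of HepG2; 24 h compound treatment; TriZol RNA, oligo(dT) RT, reporter PCR, 6-FAM primer extension, HpaI cut, CE. Gain/loss of signal vs DMSO.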

[5] = ATG_M_06_CIS: Attagene CIS-FACTORIAL HepG2 Assay for M06 Transcription Factor (Internal Marker) (AID 2282950); conditions: HepG2 Attagene CIS-FACTORIAL M06 internal marker reporter; actives raise or lower the signal
Summary of the method: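 Terse: HepG2, transient MRTU transfection (FuGene 6), 24 h dosing; total RNA, oligo(dT) RT, PCR, FAM label, HpaI cut, capillary electrophoresis; bidirectional fit vs DMSO baseline; background-control endpoint.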

[6] = target: Hypoxia-inducible factor 1-alpha (Homo sapiens) (UniProt Q16665); assay: ATG_HIF1a_CIS: Attagene CIS-FACTORIAL HepG2 Assay for human Hypoxia Inducible Factor 1 (HIF1A) (AID 2282951); conditions: HepG2 Attagene cis-factorial HIF1a reporter transcription; actives raise or lower the signal
Hypoxia-inducible factor 1-alpha (Homo sapiens), sequence (Q16665 whole entry, looked up): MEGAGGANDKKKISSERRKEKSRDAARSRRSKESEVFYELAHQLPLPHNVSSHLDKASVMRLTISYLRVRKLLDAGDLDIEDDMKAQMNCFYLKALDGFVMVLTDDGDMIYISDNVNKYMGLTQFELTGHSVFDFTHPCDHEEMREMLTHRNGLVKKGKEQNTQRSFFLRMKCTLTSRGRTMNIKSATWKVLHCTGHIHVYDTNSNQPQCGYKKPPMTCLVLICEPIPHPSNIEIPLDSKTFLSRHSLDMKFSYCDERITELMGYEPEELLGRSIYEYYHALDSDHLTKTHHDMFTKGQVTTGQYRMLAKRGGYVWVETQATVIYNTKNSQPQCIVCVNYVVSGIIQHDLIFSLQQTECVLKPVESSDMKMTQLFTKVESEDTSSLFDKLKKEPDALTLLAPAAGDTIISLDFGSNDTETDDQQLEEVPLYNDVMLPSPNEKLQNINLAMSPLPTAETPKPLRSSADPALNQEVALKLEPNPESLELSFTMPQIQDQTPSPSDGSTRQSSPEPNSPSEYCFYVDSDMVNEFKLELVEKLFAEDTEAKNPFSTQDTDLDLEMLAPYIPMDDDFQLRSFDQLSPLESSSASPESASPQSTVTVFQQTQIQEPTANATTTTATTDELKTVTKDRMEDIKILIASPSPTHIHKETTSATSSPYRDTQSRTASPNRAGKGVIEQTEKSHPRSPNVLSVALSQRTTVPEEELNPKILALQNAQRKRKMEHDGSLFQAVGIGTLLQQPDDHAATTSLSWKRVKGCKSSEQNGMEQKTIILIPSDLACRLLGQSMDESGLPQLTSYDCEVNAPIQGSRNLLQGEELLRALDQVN
Summary of the method: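 Dosed 24 h, transfected HepG2 cells yielded total RNA whose reporter transcripts were RT-PCR-amplified and sized by capillary electrophoresis using fluorescent labelling; DMSO defined baseline, with gain and loss of signal both fitted.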

[7] = target: Hepatocyte nuclear factor 6 (Homo sapiens) (UniProt Q9UBC0); assay: ATG_HNF6_CIS: Attagene CIS-FACTORIAL HepG2 Assay for human Hepatocyte Nuclear Factor 6 (HNF6) (AID 2282952); conditions: HepG2 Attagene cis-factorial HNF6 reporter transcription; actives raise or lower the signal
Hepatocyte nuclear factor 6 (Homo sapiens), sequence (Q9UBC0 whole entry, looked up, the tested form may be a part): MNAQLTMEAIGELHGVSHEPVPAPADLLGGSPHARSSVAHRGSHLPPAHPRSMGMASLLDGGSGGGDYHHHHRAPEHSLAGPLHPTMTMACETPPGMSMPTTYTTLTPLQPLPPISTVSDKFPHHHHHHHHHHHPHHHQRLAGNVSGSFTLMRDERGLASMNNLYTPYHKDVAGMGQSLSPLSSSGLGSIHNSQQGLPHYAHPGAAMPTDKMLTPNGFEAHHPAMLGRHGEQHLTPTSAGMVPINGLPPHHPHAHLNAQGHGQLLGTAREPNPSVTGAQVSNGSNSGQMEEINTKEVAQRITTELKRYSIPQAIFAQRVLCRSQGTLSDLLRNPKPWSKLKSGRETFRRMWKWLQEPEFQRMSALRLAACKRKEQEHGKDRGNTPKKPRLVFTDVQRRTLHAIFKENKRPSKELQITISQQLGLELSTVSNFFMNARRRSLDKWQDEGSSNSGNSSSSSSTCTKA
Summary of the method: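 Twenty-four-hour chemical treatment of reporter-transfected HepG2 cells precedes RNA isolation, DNase-treated reverse transcription and PCR of reporter sequences. Labelled fragments are sized by capillary electrophoresis and fitted bidirectionally versus DMSO.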

[8] = target: Heat shock factor protein 1 (Homo sapiens) (UniProt Q00613); assay: ATG_HSE_CIS: Attagene CIS-FACTORIAL HepG2 Assay for human Heat Shock Transcription Factor 1 (HSE) (AID 2282953); conditions: HepG2 HSE cis-reporter, Attagene RNA transcription; actives raise or lower the signal
Heat shock factor protein 1 (Homo sapiens), sequence (Q00613 whole entry, looked up, the tested form may be a part): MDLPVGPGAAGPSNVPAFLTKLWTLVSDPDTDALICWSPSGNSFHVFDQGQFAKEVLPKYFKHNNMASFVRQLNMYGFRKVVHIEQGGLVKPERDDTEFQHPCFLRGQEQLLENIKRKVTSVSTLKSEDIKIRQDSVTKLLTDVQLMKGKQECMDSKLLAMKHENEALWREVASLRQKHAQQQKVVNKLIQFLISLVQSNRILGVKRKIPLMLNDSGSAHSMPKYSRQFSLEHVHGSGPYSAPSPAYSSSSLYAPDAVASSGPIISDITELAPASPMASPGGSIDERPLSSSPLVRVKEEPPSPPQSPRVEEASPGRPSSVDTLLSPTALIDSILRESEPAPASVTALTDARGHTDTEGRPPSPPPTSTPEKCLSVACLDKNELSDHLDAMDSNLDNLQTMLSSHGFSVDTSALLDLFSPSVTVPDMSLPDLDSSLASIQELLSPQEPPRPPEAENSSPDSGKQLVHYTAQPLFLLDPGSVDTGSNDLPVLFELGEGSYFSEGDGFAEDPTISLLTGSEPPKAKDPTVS
Summary of the method: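 Read-out: fluorescence of reporter-specific RT-PCR fragments separated by capillary electrophoresis. HepG2 carrying transfected cis-element reporter units; 24 h dosing; activity fitted in both directions relative to DMSO baseline.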

[9] = ATG_MRE_CIS: Attagene CIS-FACTORIAL HepG2 Assay for human Metal Responsive Element (MRE) (AID 2282954); conditions: HepG2 MRE cis-reporter transcription, Attagene multiplex; actives raise or lower the signal
Summary of the method: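 Multiplexed cis-reporter assay in human HepG2 liver cells, 24 h incubation with test chemical. Reporter transcripts measured by RT-PCR and capillary electrophoresis; values from bidirectional curve fitting versus DMSO.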

[10] = ATG_PBREM_CIS: Attagene CIS-FACTORIAL HepG2 Assay for human Phenobarbital-responsive Enhancer Module (PBREM) (AID 2282955); conditions: HepG2 PBREM cis-reporter, Attagene multiplexed transcription; actives raise or lower the signal
Summary of the method: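 Transfected liver-derived HepG2 cells exposed 24 h; PBREM reporter transcript quantified via RT-PCR and capillary electrophoresis, with activity in either direction referenced to DMSO.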

[11] = target: Paired box protein Pax-6 (Homo sapiens) (UniProt P26367); assay: ATG_Pax6_CIS: Attagene CIS-FACTORIAL HepG2 Assay for human Paired Box 6 (PAX6) (AID 2282956); conditions: HepG2 CIS-FACTORIAL PAX6 reporter transcription, RNA readout; actives raise or lower the signal
Paired box protein Pax-6 (Homo sapiens), sequence (P26367 whole entry, looked up): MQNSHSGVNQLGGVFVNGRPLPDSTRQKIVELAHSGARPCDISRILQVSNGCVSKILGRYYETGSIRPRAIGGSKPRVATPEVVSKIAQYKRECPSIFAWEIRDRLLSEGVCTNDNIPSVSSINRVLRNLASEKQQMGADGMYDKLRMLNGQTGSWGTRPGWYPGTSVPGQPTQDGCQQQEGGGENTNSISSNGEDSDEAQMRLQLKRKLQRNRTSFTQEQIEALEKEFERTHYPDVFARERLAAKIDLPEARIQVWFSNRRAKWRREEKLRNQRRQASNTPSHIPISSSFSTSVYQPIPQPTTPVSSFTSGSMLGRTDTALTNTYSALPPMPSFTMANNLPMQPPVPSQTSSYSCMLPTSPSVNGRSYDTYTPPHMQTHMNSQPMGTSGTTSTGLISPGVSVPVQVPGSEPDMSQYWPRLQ
Summary of the method: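 DMSO-referenced bidirectional fits of reporter mRNA fluorescence; HepG2 with transient cis-promoter MRTUs, 24 h post-dose, RT-PCR plus capillary electrophoresis detection.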

[12] = ATG_PXRE_CIS: Attagene CIS-FACTORIAL HepG2 Assay for human Pregnane X Receptor Element (PXRE) (AID 2282957); conditions: HepG2 Attagene CIS-FACTORIAL PXRE reporter, mRNA; actives raise or lower the signal
Summary of the method: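 Bidirectional activity, baselined to DMSO, derived from reporter mRNA fluorescence (RT-PCR plus capillary electrophoresis) in HepG2 cells bearing cis-promoter reporter units, 24 h exposure.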

[13] = ATG_PPRE_CIS: Attagene CIS-FACTORIAL HepG2 Assay for human Peroxisome Proliferator-activated Response Element (PPRE) (AID 2282958); conditions: HepG2 PPRE cis-element reporter, Attagene transcription factor profiling; actives raise or lower the signal
Summary of the method: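 Measured endpoint: PPRE-controlled reporter mRNA, detected by RT-PCR and capillary electrophoresis fluorescence, from transiently transfected HepG2 cells 24 h after dosing. Curves fitted in both directions using DMSO baseline.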

[14] = ATG_RORE_CIS: Attagene CIS-FACTORIAL HepG2 Assay for human RAR-related Orphan Receptor Element (RORE) (AID 2282959); conditions: HepG2 Attagene cis-factorial RORE reporter, mRNA; actives raise or lower the signal
Summary of the method: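 Transiently transfected HepG2 reporter cells were treated 24 h. Reporter transcripts were detected by RT-PCR and capillary electrophoresis, with bidirectional fitting against DMSO.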

[15] = ATG_Sox_CIS: Attagene CIS-FACTORIAL HepG2 Assay for human SRY-box transcription factor (SOX) (AID 2282960); conditions: HepG2 Attagene cis-factorial SOX reporter, mRNA; actives raise or lower the signal
Summary of the method: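 Gain- or loss-of-signal endpoint, fitted bidirectionally with DMSO as negative control. Based on reporter mRNA from transfected HepG2 cells harvested 24 h post-treatment and quantified via RT-PCR and capillary electrophoresis.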

[16] = target: Transcription factor Sp1 (Homo sapiens) (UniProt P08047); assay: ATG_Sp1_CIS: Attagene CIS-FACTORIAL HepG2 Assay for human Specificity Protein 1 (Sp1) (AID 2282961); conditions: HepG2 Sp1 cis-reporter transcription, actives raise or lower the signal
Transcription factor Sp1 (Homo sapiens), sequence (P08047 whole entry, looked up, the tested form may be a part): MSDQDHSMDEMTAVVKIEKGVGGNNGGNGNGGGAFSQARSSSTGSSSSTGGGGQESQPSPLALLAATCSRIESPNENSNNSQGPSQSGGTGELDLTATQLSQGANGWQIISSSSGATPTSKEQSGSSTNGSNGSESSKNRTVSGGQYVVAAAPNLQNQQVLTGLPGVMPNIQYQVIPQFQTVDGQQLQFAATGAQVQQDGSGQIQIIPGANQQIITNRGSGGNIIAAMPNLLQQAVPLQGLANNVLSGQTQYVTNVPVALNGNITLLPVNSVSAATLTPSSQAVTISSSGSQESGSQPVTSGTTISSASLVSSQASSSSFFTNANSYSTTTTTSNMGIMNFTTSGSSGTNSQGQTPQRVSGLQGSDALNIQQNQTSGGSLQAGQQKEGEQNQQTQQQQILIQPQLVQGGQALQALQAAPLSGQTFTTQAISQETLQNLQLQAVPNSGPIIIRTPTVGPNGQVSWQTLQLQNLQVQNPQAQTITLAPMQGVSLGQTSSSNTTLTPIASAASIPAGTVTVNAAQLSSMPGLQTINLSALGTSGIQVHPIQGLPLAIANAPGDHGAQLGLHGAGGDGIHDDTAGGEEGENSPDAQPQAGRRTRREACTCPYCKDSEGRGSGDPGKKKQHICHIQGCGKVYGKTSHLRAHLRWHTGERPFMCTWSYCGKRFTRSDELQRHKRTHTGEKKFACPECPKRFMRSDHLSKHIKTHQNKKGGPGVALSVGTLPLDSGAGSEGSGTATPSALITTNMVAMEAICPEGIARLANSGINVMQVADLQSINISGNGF
Summary of the method: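 Endpoint reflects endogenous Sp1 transcriptional activity, not an exogenous fusion protein: HepG2 cells with transfected cis-regulated reporters, 24 h dosing, RT-PCR/capillary electrophoresis mRNA read-out, DMSO-normalised bidirectional fit.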

[17] = ATG_SREBP_CIS: Attagene CIS-FACTORIAL HepG2 Assay for human Sterol Regulatory Element Binding (SREBP) (AID 2282962); conditions: HepG2 Attagene cis-factorial SREBP reporter, mRNA; actives raise or lower the signal
Summary of the method: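 In this cis-format assay, HepG2 liver cells express reporters controlled by promoter elements responsive to native transcription factors. Exposure lasts 24 h; reporter mRNA fluorescence from capillary electrophoresis gives the signal, fitted bidirectionally against DMSO.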

[18] = target: Signal transducer and activator of transcription 3 (Homo sapiens) (UniProt P40763); assay: ATG_STAT3_CIS: Attagene CIS-FACTORIAL HepG2 Assay for human Signal Transducer and Activator of Transcription 3 (STAT3) (AID 2282963); conditions: HepG2, Attagene cis-factorial STAT3 reporter transcription; actives raise or lower the signal
Signal transducer and activator of transcription 3 (Homo sapiens), sequence (P40763 whole entry, looked up): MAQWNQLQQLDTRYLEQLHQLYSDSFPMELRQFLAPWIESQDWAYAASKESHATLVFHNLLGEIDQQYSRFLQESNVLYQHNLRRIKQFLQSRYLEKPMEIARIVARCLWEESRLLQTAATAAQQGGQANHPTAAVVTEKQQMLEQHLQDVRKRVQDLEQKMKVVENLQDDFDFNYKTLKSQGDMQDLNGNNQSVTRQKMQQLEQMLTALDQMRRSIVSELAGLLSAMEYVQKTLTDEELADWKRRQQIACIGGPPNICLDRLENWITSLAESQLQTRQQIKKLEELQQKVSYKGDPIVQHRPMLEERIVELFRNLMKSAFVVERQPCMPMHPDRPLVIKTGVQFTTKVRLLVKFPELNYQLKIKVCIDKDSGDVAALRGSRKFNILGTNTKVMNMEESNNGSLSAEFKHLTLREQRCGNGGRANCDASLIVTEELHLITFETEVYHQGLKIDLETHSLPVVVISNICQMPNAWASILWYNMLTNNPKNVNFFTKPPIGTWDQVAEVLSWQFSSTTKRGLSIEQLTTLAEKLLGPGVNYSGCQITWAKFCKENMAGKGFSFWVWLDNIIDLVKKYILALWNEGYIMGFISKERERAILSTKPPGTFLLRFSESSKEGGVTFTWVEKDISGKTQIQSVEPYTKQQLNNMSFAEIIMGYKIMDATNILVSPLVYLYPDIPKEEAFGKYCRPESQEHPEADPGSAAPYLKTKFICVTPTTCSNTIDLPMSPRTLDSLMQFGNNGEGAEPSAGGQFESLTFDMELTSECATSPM
Summary of the method: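 Cis-factorial format: endogenous transcription factors in HepG2 drive transfected reporter units. After 24 h treatment, reporter RNA was reverse-transcribed, amplified, FAM-labelled and HpaI-digested before CE analysis; activity scored in both directions against DMSO.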

[19] = ATG_TA_CIS: Attagene CIS-FACTORIAL HepG2 Assay for human TA Basal Promoter (AID 2282964); conditions: HepG2 Attagene CIS-factorial TA basal promoter reporter; actives raise or lower the signal
Summary of the method: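 Transfected HepG2, 24 h compound exposure; RNA → RT-PCR → FAM primer extension → HpaI cut → CE fluorescence. Gain/loss-of-signal fitted against DMSO negative control. Background-control readout.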

[20] = ATG_TCF_b_cat_CIS: Attagene CIS-FACTORIAL HepG2 Assay for human T-Cell-Factor with beta-catenin (TCF/b-cat) (AID 2282965); conditions: HepG2 TCF/beta-catenin cis-reporter transcription, actives raise or lower the signal
Summary of the method: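 Measured: reporter mRNA in HepG2 transiently transfected with cis-promoter reporter units, 24 h after chemical addition. Fitting was bidirectional, DMSO as negative control.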

Measured: AC50

CCC(=O)C(CC(C)N(C)C)(c1ccccc1)c1ccccc1 (stereo unspecified)
active: [12] 18.6 µM | [17] 14.2 µM
inactive: all other assays above

ClCc1cccnc1
active: [2] 72.5 µM | [9] 45.9 µM | [11] 75.4 µM | [16] 30.8 µM
not listed: [12]
inactive: all other assays above

CC(C)(c1ccccc1)c1ccc(O)c(C(C)(C)c2ccccc2)c1
active: [1] 2.78 µM | [6] 11.1 µM | [8] 17.9 µM | [9] 13.3 µM | [10] 0.42 µM | [11] 12.7 µM | [13] 3.04 µM | [16] 7.78 µM | [17] 4.24 µM
not listed: [4] | [12]
inactive: all other assays above

CCC[CH2][Sn]([Cl])([Cl])[Cl]
inactive: all assays above

Nc1ncc([N+](=O)[O-])s1
not listed: [10]
inactive: all other assays above

CC(C)(OO)c1ccccc1
inactive: all assays above

C[C@@H]1C[C@@H]([C@H](O)CC2CC(=O)NC(=O)C2)C(=O)[C@@H](C)C1
inactive: [1] | [4] | [5] | [6] | [7] | [8] | [9] | [11] | [13] | [14] | [15] | [16] | [17] | [18] | [19]
active: [1] 0.304 µM | [6] 119 nM and 22.9 µM | [8] 2.68 µM and 1.53 µM | [13] 27.5 µM | [20] 8.48 µM [middle of 4 runs]

O=C1CCCN1
not listed: [4]
inactive: all other assays above

CN(C)N=O
not listed: [12] | [13]
inactive: all other assays above

Clc1ccc(C2(Cn3cncn3)CC(Br)CO2)c(Cl)c1 (stereo unspecified)
active: [6] 26 µM | [8] 177 µM | [9] 145 µM | [10] 6.34 µM | [12] 1.23 µM | [13] 99.5 µM | [14] 70.7 µM | [17] 8.75 µM
inactive: all other assays above

O=[N+]([O-])c1ccc2c3c(cccc13)CC2
active: [6] 26.7 µM
not listed: [8] | [10] | [12]
inactive: all other assays above

CCOC(=O)/C=C(C)/C=C/C[C@@H](C)CCCC(C)C
inactive: [3] | [5] | [11] | [13] | [15] | [16] | [19] | [20]
active: [1] 41 µM | [2] 74.7 µM | [6] 24.4 µM | [7] 176 µM | [8] 62.9 µM | [9] 174 µM | [10] 182 µM | [12] 2.55 µM | [17] 124 µM | [18] 176 µM

CCN(CC)C(=O)Cl
not listed: [4] | [12]
inactive: all other assays above
